High-throughput results (PubChem)
Hits are enriched below; roughly 19% of the tested compounds scored in any of these assays.
IL-1B inflam inh – qHTS for Inhibitors of Inflammasome Signaling: IL-1-beta AlphaLISA Primary Screen; AID 743279, 2014; hit rate 4.7% among 360,000; THP-1 LPS/ATP IL-1B secretion, AlphaLISA, 16 h; stronger effect = lower value; activity change, % at 57.5 µM; in the data active = activity change below about -50%; inconclusive = mostly about -30% to -49%
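THP-1 cells pretreated 1 hr with compounds (up to 57.5 uM final), then stimulated with LPS (250 ng/mL final) plus ATP (1.25 mM final); secreted IL-1B measured by AlphaLISA after 16 hr, decreased signal indicating inhibition.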
HT1080 IDH1KD tx – qHTS for induction of synthetic lethality in tumor cells producing 2HG: qHTS for the HT-1080-IDH1KD cell line. HT-1080 IDH1 knockdown viability, ATP luminescence, 48 h. Potency, µM (series often up to 46.1 µM), without a hit: at the top dose activity, negative = toxicity, usual class: cytotoxic. hit rate 2% among 360,000. AID 686971, 2013;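 note: potency is the fitted concentration of half-maximal effect; 0% = DMSO wells and -100% = cell-free medium wells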
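HT-1080-IDH1KD cells (IDH1 knocked down), 750/well in RPMI with 5% FBS, treated with compound 48 h at 37 degrees C. Viability by CellTiter-Glo luminescence, normalised to DMSO and no-cell wells; concentration-response curves classed.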
ELG1 DNA repair – qHTS screen for small molecules that inhibit ELG1-dependent DNA repair in human embryonic kidney (HEK293T) cells expressing luciferase-tagged ELG1; HEK293T ELG1-luciferase reporter, luminescence, 16 h; DNA damage induced by 5-fluorouridine; Potency, µM (titrated, usually from 46.1 µM), inactives show at the highest dose activity change, negative = inhibition, hits mostly inhibitors; hit rate 2.3% among 330,000; note: potency is the fitted concentration of half-maximal effect; nearly all actives have a fitted effect of over 55% in size
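Cells (2,000 per well) received 5-fluorouridine plus test compound or DMSO and were incubated 16 hr at 37 °C, 5% CO2. Luciferase activity was read by luminescence 30 min after ONE-Glo addition; signal suppression marked inhibition of damage-induced ELG1 function.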
TDP1 cell noCPT – qHTS for Inhibitors of human tyrosyl-DNA phosphodiesterase 1 (TDP1): qHTS in cells in absence of CPT; DT40 Tdp1-/- hTDP1 cells, no CPT, ATP luminescence, 48 h; Potency, µM (highest dose often 46.2 µM), for inactives: at the highest dose activity change, negative = growth inhibition, hits mostly inhibitors; hit rate 15% among 420,000; note: potency is the fitted concentration of half-maximal effect; nearly all actives have a fitted effect of over 55% in size
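Readout: luminescence from CellTiter-Glo after 30 min in the dark at RT. Cells: DT40 Tdp1-/- with stable hTDP1, 400/well. Exposure: compounds alone, ≥48 hr, 37 °C.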
HT1080NT lethal – qHTS for induction of synthetic lethality in tumor cells producing 2HG: qHTS for the HT-1080-NT fibrosarcoma cell line; HT-1080-NT fibrosarcoma viability, CellTiter-Glo ATP luminescence, 48 h; Potency, µM (doses to about 46.1 µM), inactives show at the top dose activity, negative = less viability, actives largely listed as cytotoxic; hit rate 1.6% among 360,000; AID 686970, 2013;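 note: NT is the 2HG producing partner of a matched IDH1 knockdown line; potency is the fitted concentration of half-maximal effect; 0% = DMSO-treated cells and -100% = media-only wells without cells; nearly all actives have a fitted effect of over 55% in size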
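750 cells/well, RPMI + 5% FBS; 2 h settle, compound pin-transfer, 48 h at 37 degrees C. CellTiter-Glo 10 min RT, luminescence. Normalized to DMSO and media-only wells.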
DT40 TDP1 CPT – qHTS for Inhibitors of human tyrosyl-DNA phosphodiesterase 1 (TDP1): qHTS in cells in presence of CPT; chicken DT40 Tdp1-/-;hTDP1 cells + 20 nM CPT, ATP luminescence, 48 h; Potency, µM (top dose mostly 46.2 µM), for inactives: at the highest dose activity change, negative = growth inhibition, most hits filed as inhibitors; hit rate 12% among 420,000; AID 686979, 2013; note: potency is the fitted concentration of half-maximal effect; nearly all actives have a fitted effect of over 55% in size
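Cell growth measured by CellTiter-Glo luminescence after a minimum 48 h, 37 C compound exposure with 20 nM CPT in Tdp1-knockout DT40 cells stably expressing hTDP1, seeded 400/well; qHTS titration format.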
* hit, by the source's call; i = inactive; ? = inconclusive; · = no result shown; [ ] = another dose, or the depositor's remark. Unless noted, calls come from the whole dose curve; as a rule, active = well fitted curve in the direction sought with a large enough effect; inconclusive = small, poorly fitted or top-dose-only effect, or another doubt; inactive = no such curve, though single readings can be large; an effect the other way counts as inactive or inconclusive. Unless noted, % is set by controls: 0 for no effect and ±100 for the full control effect.

SMILES	IL-1B inflam inh	HT1080 IDH1KD tx	ELG1 DNA repair	TDP1 cell noCPT	HT1080NT lethal	DT40 TDP1 CPT
COc1cc(C(=O)NNC(=S)NC(=O)c2ccc(F)cc2)cc(OC)c1OC	84	?	?	?	-28%	29µM*
CCCn1c(CCC(=O)Nc2cc(OC)cc(OC)c2)nc2cccnc21	·	·	·	23µM*	·	?
CC(=O)c1ccc(NS(=O)(=O)c2ccc3[nH]c4c(c3c2)CCCC4)cc1	·	·	·	-26%	·	-4%
C=CCn1c(=O)c(C(=O)NC2CC2)c(O)c2cc(OC)c(OC)cc21	14	-9%	-4%	?	-1%	?
Cc1cs/c(=N\N=C2CCCCC2)n1Cc1ccco1	11	8%	-23%	-3%	4%	-10%
CN(C(=O)COC(=O)c1ccccc1SCC(=O)N1CCCC1)c1ccccc1	17	4%	-9%	?	2%	-21%
CCN1C(C(=O)c2ccccc2)=C(Nc2ccccc2C)c2ccccc2S1(=O)=O	?	-1%	-4%	?	-1%	-29%
O=C(N/N=C/C(Cl)=C\c1ccccc1)c1cccs1	-6	?	?	9.2µM*	5%	?
O=C(c1ccco1)N1CC2(CC(c3ccc(Cl)cc3)=NO2)CN1Cc1ccc(Br)cc1 (centres undefined)	-17	9%	·	?	6%	21µM*
COc1cc(Cn2c(-c3nonc3N)nc3ccccc32)ccc1C	7	1.8µM*	15%	4.1µM*	3.7µM*	2.9µM*
Nc1ccc(-c2n[nH]c(=O)c3ccccc23)cc1N	23	-13%	-4%	?	-1%	0.46µM*
CN1CCC(N2CCN(C3CN(Cc4ccc(F)cc4)S(=O)(=O)C3)CC2)CC1 (centres undefined)	0	11%	·	1%	3%	0%
CCSc1nnc(NC(=O)C2CCN(S(=O)(=O)c3ccccc3C(F)(F)F)CC2)s1	-3	-5%	23µM*	?	1%	-6%
C/C(=N\OCC(=O)OCC(=O)NCc1ccccc1)c1ccc2c(c1)OCO2	3	-5%	7%	?	?	-1%
O=C(N/N=C/c1ccco1)c1cc2ccccc2o1	-13	-3%	25%	-22%	24%	-10%
Cc1cc(C)nc(SCC(=O)NN=Cc2ccc(C)o2)n1	28	1%	9%	-10%	2%	0%
O=C(Nc1nccs1)c1ccc(NC(=O)C2CC=CCC2C(=O)O)cc1 (centres undefined)	-5	0%	?	0%	0%	-2%
O=C(Nn1cnnc1)c1ccc(Cl)c(Cl)c1	-4	3%	4%	-9%	6%	-17%
CCCCNc1nc(Oc2ccc(=O)n(C)n2)nc(N(C)C)n1	·	·	·	1%	·	0%
Cc1nc2ccc(NS(=O)(=O)c3ccc(C)c(C)c3)cc2s1	1	?	?	10µM*	-18%	15µM*
Cc1nn(-c2ccccc2)c(C)c1/C=N/NC(=O)CSc1nnc(-c2ccccc2)n1-c1ccc(Cl)cc1	?	-16%	?	26µM*	1%	?
CSc1ccc(/C=C2\CCn3c2nc2cc(C(=O)O)ccc2c3=O)cc1	51	26%	0%	?	24%	?
O=C(Nc1nnc(-c2cccs2)o1)c1cccc(Oc2ccccc2)c1	27	?	-28%	7.3µM*	?	10µM*
CC1=C2C3OC(=O)C(C)C3CCC2(C)C=C(Cl)C1=O (centres undefined)	-2	-2%	·	?	0%	-2%
COc1ccc(-c2nc3scc(CCNS(=O)(=O)c4ccc(Oc5ccccc5)cc4)n3n2)cc1	·	·	·	?	·	-13%
SMILES	IL-1B inflam inh	HT1080 IDH1KD tx	ELG1 DNA repair	TDP1 cell noCPT	HT1080NT lethal	DT40 TDP1 CPT
Cc1ccc(NC2(c3nnnn3-c3c(C)cccc3C)CCCCC2)cc1	-5	-13%	-1%	23µM*	3%	?
CSCCC(C(=O)NC(C)(C)C)n1c(-c2cccc(NC(C)=O)c2)nc2ccccc21 (centres undefined)	22	11%	·	?	-1%	-11%
Cc1ccc(-c2noc(-c3cc(-c4ccc(F)cc4)n[nH]3)n2)cc1	·	·	·	?	·	-12%
CCN(CC)CCCNc1nc2ccccc2c2nc(-c3ccncc3)nn12	-102*	16µM*	0%	21µM*	?	?
COc1cccc(CNC(=O)COc2ccc(C(=O)c3ccccc3)cc2)c1	-20	?	-14%	16µM*	?	?
O=C(Nc1ccccc1Oc1ccccc1)[C@@H]1O[C@H](CO)[C@H](O)[C@H](O)[C@H]1O	18	12%	·	-3%	21%	-3%
CC(C)Sc1ncc(S(=O)(=O)c2ccccc2)c(=O)[nH]1	5	-1%	-1%	-7%	2%	7%
CCN(C[C@H]1N[C@@](Cc2ccccc2)(C(=O)OC)[C@H]2C(=O)N(C)C(=O)[C@@H]12)C(=O)c1ccc(C)cc1	-16	12%	2%	-18%	16%	-10%
COc1ccc(CNC(=O)COC(=O)CN2C(=O)C(C)Oc3ccc(C)cc32)cc1 (centres undefined)	10	-5%	-1%	-16%	0%	9%
O=C(NCC1CCCO1)C(C(=O)c1ccc(F)cc1)n1ccccc1=O (centres undefined)	-8	1%	5%	23µM*	1%	?
CC(C)c1ccc(NC(=O)Cn2c(=O)oc3cccnc32)cc1	-5	0%	?	-11%	13%	7%
COc1cc(C=O)ccc1OC(=O)c1cccnc1	2	1%	2%	3%	-9%	7%
O=c1c2c(-c3ccccc3)csc2ncn1/N=C/c1c2ccccc2cc2ccccc12	37	-12%	?	16µM*	-7%	?
CC(=O)Nc1ccc(S(=O)(=O)Nc2cc(-c3cn4ccccc4n3)ccc2C)cc1	·	·	·	21µM*	·	?
CC(C)CCNc1ncnc2c1cnn2Cc1ccccc1Cl	-15	-10%	?	?	-17%	29µM*
NC(=O)c1nc(N2CCOCC2)nc(N2CCOCC2)n1	-8	-3%	6%	14µM*	-4%	14µM*
OC(COC(c1ccc(Cl)cc1)c1ccc(Cl)cc1)CN1CCCC1 (centres undefined)	-51*	-8%	·	-20%	-6%	?
